This is a sample that favours compounds with a hit; in the whole collection about 0.47% have one here.
FadD28 binding = inhibitors of Mycobacterium tuberculosis FadD28 bisubstrate binding; FadD28 bisubstrate probe binding, fluorescence polarization; inhibition, % at 12.5 µM; 0.22% of 360,000 active; AID 588549; in the data active = inhibition above about 8.5%, passing the limit was not always enough
BioA inh-1 = inhibitors of Mycobacterium tuberculosis BioA enzyme; purified M. tuberculosis BioA enzyme, plate reader; inhibition, % at 9.99 µM; 0.096% of 360,000 active; in the data active = inhibition above about 40%
Yp Topo-I inh = Y. pestis Topo-I inhibition via cleavage products; Y. pestis Topo-I cleavage product accumulation, plate reader; activity, % at 10 µM; 0.064% of 360,000 active; AID 504884; in the data active = activity above about 50%, passing the limit was not always enough
TcdB GH inh = inhibitors of Clostridioides difficile toxin B glycohydrolase | TcdB glycohydrolase enzymatic assay, plate reader | inhibition, % at 9.99 µM | 0.24% of 350,000 active | AID 652162; in the data active = inhibition above about 10%
BioA inh-2 = blocks M. tuberculosis BioA aminotransferase; max activity, %; shares compounds with BioA inh-1; 310 tested, under 10 active; purified BioA enzyme, plate reader, dose response; AID 651679;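 also: top concentration of the dilution series was 10 µM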
Target sequence (P9WQ81 whole entry, looked up): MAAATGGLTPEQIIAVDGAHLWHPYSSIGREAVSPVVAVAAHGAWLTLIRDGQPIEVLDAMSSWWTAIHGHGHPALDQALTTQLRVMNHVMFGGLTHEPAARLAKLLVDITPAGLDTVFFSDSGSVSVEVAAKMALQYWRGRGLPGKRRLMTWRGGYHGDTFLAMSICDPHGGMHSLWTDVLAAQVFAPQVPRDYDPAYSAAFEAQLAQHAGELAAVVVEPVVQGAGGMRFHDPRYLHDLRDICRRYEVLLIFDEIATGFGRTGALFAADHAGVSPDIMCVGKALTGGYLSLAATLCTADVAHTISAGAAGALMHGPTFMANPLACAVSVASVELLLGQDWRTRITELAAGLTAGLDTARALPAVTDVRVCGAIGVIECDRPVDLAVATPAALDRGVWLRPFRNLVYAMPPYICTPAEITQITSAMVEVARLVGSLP
HepG2 tox 2 = kills HepG2 cells. shares compounds with BioA inh-1. HepG2 cytotoxicity, plate reader. max activity, %. 310 tested, under 10 active. AID 651898
NIH3T3 tox 5 = NIH3T3 viability loss. NIH3T3 cytotoxicity, plate reader. activity change, negative = cytotoxicity, % at 26 µM. shares compounds with BioA inh-1. 310 tested, under 10 active
Numbers without * were called inactive; i = inactive; . = no result shown; [ ] = another dose, or the depositor's remark. Unless noted, no rule for the calls is given here.

SMILES	FadD28 binding	BioA inh-1	Yp Topo-I inh	TcdB GH inh	BioA inh-2	HepG2 tox 2	NIH3T3 tox 5
Cn1ncc2c(Nc3ccc(Cl)cc3)ncnc21	-3.3	2.6	4.2	2.5	.	.	.
COc1ccccc1S(=O)(=O)N1CC[C@@H]2[C@H](CO)Nc3ccc(-c4ccccc4)cc3[C@@H]21	.	43.2*	.	0.2	5.0	i	-4.3[23.5 µM]
CCn1cc(C(=O)NC2CC(C)(C)Cc3c2cnn3-c2cccc(F)c2)cn1 (configuration not stated)	0.4	22.2	5.0	1.0	.	.	.
CCNC(=O)[C@H]1[C@H](CO)[C@H]2Cn3c(ccc(-c4cccc(F)c4)c3=O)[C@H]2N1C(C)=O	.	.	.	-0.1	.	.	.
O=P(c1ccccc1)(c1ccccc1)c1nc(-c2ccc(Cl)cc2)oc1N1CCOCC1	-1.6	0.4	33.1	2.5	.	.	.
Cn1ncc2cc3c(Nc4ccc(Cl)cc4)cccc3nc21	0.0	81.4*	.	0.4	-4.2	-9.1	-2.9
CC(C)(C)[S@](=O)N1Cc2cc(C(=O)NCc3ccccc3F)nc(-c3cccc(-c4cccnc4)c3)c2[C@@H]1CCO	.	42.4*	.	0.6	-6.9	i	-5.4[23.5 µM]
CCC(=O)N1[C@H](C(=O)NCCCN(C)C)[C@@H](CO)[C@@H]2Cn3c(ccc(-c4ccccc4OC)c3=O)[C@@H]21	.	1.3	.	1.1	.	.	.
CCNC(=O)[C@H]1[C@H](CO)[C@H]2Cn3c(ccc(-c4cccc(F)c4)c3=O)[C@H]2N1C(=O)Cc1cccnc1	.	41.9*	.	-1.8	-4.6	i	-0.4
O=C(Nc1nccs1)[C@H]1[C@H](CO)[C@H]2Cn3c(ccc(-c4cccnc4)c3=O)[C@H]2N1CC1CCCC1	.	51.7*	.	0.8	-6.3	i	14.1
Nc1ccc2nc(-c3ccc(Cl)cc3)[nH]c2c1	-1.7	-1.2	-6.7	8.5	.	.	.
CC1=C(C#N)C(c2cccnc2)C2=C(CC(c3ccc(Cl)cc3)CC2=O)N1 (configuration not stated)	-9.9	62.7*	4.2	.	-5.9	13.7	-2.8
CCOC(=O)C1(CCc2ccccc2)CCN(C(=O)CN2CCOC2=O)CC1	-0.8	58.6*	-0.5	-0.1	-4.1	23.0	8.7
CO[C@H]1CN(C)C(=O)c2ccc(NC(C)=O)cc2OC[C@@H](C)N(C(=O)c2ccc(F)cc2)C[C@H]1C	.	49.6*	.	0.3	9.6	i	-5.3
COC(=O)C1CCN(C(c2ccc(OC)c(OC)c2)c2sc3nc(C)nn3c2O)CC1 (configuration not stated)	0.0	45.0*	-4.3	-0.6	-8.0	13.8	-7.3
COC(=O)C[C@H]1CC[C@@H]2[C@H](COC[C@@H](O)CN2C(=O)Nc2cccc(F)c2)O1	.	42.0*	.	0.8	-7.3	i	-5.0
CC1(NC(=O)CC(c2ccccc2)(c2ccccc2)c2ccccc2)CCN(Cc2ccc(-c3ccccc3)cc2)C1=O (configuration not stated)	-4.3	0.4	7.4	0.7	.	.	.
O=C(Cn1cnc2c(oc3ccccc32)c1=O)NCc1ccccc1	0.6	-0.3	-4.0	1.4	.	.	.

High-throughput results deposited in PubChem BioAssay by Broad Institute.
